From PubChem BioAssay AID2058 (Sanford-Burnham Center for Chemical Genomics, 2009) come the findings set out here.

The structures appear in SMILES notation. Hit rate of the full screen: of about 290,000 compounds, about 150 (0.052%) were called active. The sample holds actives, similar compounds and a random draw of the others, so the mix is not that of the screen.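 How the source made its calls: active means inhibition of at least 50% with at least 30 cells and total cytoplasm GFP at most 10,000,000; inconclusive means under 30 cells or total GFP of 10,000,000 plus; inactive means the rest.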 Entries with a potency or affinity are not part of this list.

The target of this experiment is G-protein coupled receptor 35 (Homo sapiens) (UniProt Q9HC97). The experiment is described as follows: GPR35 antagonists blocking zaprinast-driven arrestin recruitment, primary screen, imaging, U2OS, beta-arrestin-GFP, zaprinast agonist (AID 2058). Conditions: U2OS GPR35 beta-arrestin-GFP translocation imaging, zaprinast antagonism; at 10 µM; stronger effect = higher value. On the technique in general: Recruitment of arrestin is a read-out of receptor activation apart from second messengers.
Chain of G-protein coupled receptor 35 (Homo sapiens) (Q9HC97 whole entry, looked up): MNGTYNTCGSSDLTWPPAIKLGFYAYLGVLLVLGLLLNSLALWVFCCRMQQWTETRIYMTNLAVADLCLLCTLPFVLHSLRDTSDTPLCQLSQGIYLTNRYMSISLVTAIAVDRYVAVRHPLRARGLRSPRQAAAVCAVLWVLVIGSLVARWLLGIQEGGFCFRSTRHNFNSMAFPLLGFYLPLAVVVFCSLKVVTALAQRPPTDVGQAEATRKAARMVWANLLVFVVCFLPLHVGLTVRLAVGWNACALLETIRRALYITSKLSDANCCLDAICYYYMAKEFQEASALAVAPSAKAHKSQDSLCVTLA
The term inhibition denotes the change of the read-out against control, counted positive when it falls. Regarding `C[C@H](NC(=O)c1nc[nH]c1C(=O)N[C@H](C)c1ccccc1)C(=O)OC(C)(C)C`, the inhibition is 5.8% (inactive).

Consider `N#C/C(=C/c1ccc(N2CCOCC2)o1)c1ccc(Br)cc1`, for which the inhibition was 37.8% (inactive).

For the compound `COc1ccc(C(=O)/C=C/C(=O)N(CC(=O)NC2CCCCC2)CC2CCCO2)c(O)c1` (stereo not given), the inhibition was 69.1% (active).

Take `Cc1oc(-c2ccc(Cl)cc2)nc1CS(=O)CC(=O)NCCCN(C)C1CCCCC1` (stereo not given): the inhibition was -9.6% (inactive).

As to `O=c1c(Cl)c(Cl)cnn1Cc1ccc(F)cc1`, the inhibition is 49.1% (inactive).

With `O=C(CCN1C(=O)S/C(=C\c2ccc(Cl)cc2)C1=O)Nc1ccc(C(=O)O)cc1`, the inhibition was 4.2% (inactive).

Regarding `COc1ccc(/C=C2\SC(=S)N(CCCC(=O)Nc3ccc(O)cc3)C2=O)cc1`, the inhibition is 44.8% (inactive).

As to `O=C(N/N=C/c1cccs1)[C@H]1C[C@@H]1c1ccccc1`, the inhibition was 9.8% (inactive).

As for `CC1Sc2ccc(S(=O)(=O)CCC(=O)NCc3ccc(Cl)cc3)cc2NC1=O` (stereo not given), the inhibition is 7.8% (inactive).

As for `Cc1ccsc1-c1nc(C(N)=O)c2[nH]c(=O)n(-c3ccc(Cl)cc3)c2n1`, the inhibition is -1.2% (inactive).

As to `COc1ccc2c(c1)NC(c1cc(Cl)cc(Cl)c1O)c1cccn1-2` (stereo not given), the inhibition was 12.6% (inactive).

For the compound `Cc1cc(=O)oc2c(C)c3occc3cc12`, the inhibition was -1.8% (inactive).

Regarding `N#CC(C#N)=C1C=C2C=C(N3CCOCC3)CCC2CC1` (stereo not given), the inhibition was 1.7% (inactive).

Regarding `CN1CC=C2C(C#N)=C(N)C(C#N)(C#N)[C@H](c3cccs3)[C@H]2C1`, the inhibition is 39.8% (inactive).

On to `O=C(c1ccsc1)N1CCCC(Nc2ccc(F)c(F)c2)C1` (stereo not given), for which the inhibition is 0% (inactive).

With `CCOc1ccc(/C=C2/SC(=O)NC2=S)cc1`, the inhibition was 5.9% (inactive).

As to `O=C(CN1C(=O)S/C(=C\c2ccc(C(=O)O)cc2)C1=O)Nc1ccccc1`, the inhibition was -1.7% (inactive).

Take `CC(=O)N1CCc2[nH]c3ccccc3c2C1`: the inhibition was 4.9% (inactive).

Turning to `CC(C)c1cc(=O)oc2c3c4c(cc12)CCCN4CCC3`, the inhibition is -1.4% (inactive).

With `N#C/C(=C/c1ccc(Sc2nc3ccccc3[nH]2)o1)c1cccc(F)c1`, the inhibition was -1.5% (inactive).

Regarding `Cc1ccc(C(OCC(O)CNC(CO)C(O)c2ccc([N+](=O)[O-])cc2)c2ccccc2)cc1` (stereo not given), the inhibition is 2% (inactive).

`COc1ccc(/C=C2\SC(=S)N(CCC(=O)N3CCCCC3)C2=O)cc1`: the inhibition is 1.2% (inactive).

For the compound `COc1cccc(/C=C2\SC(=S)N(CCC(=O)Nc3ccc(O)cc3)C2=O)c1`, the inhibition is -4.8% (inactive).

For the compound `CC(=O)c1cccc(NC(=O)/C(=C\c2ccco2)NC(=O)c2ccco2)c1`, the inhibition was -5.7% (inactive).

Take `CCN1/C(=C/C=C/C=C/C=C/c2sc3ccccc3[n+]2CC)Sc2ccccc21`: the inhibition was 44.3% (inactive).

For the compound `Cc1c(C(=O)Nc2ccc3c(c2)OCCO3)sc2ncnc(N3CCCCC3C)c12` (stereo not given), the inhibition was 1.3% (inactive).

For `O=C(/C=C/c1ccccc1)NC(NC(=S)Nc1cc(Cl)ccc1Cl)C(Cl)(Cl)Cl` (stereo not given), the inhibition was 27.8% (inactive).

With `CCOC(=O)/C=C(C)\C=C\c1c[nH]c2ccccc12`, the inhibition was -3.8% (inactive).

Regarding `O=S(=O)(Nc1nc2ccccc2nc1Cl)c1ccc(Cl)cc1`, the inhibition is -9.2% (inactive).

Take `O=Cc1[nH]c2ccccc2c1N(C(=O)CCl)c1ccc([N+](=O)[O-])cc1`: the inhibition is 80.7% (active).

With `CCN1CC=C2C(C#N)=C(N)C(C#N)(C#N)[C@H](c3ccoc3)[C@H]2C1`, the inhibition was 67.4% (active).

With `C=CCSc1n[nH]c(-c2cccs2)n1`, the inhibition is 13.6% (inactive).

`O=c1[nH]cnc2sc3c(c12)CN(Cc1ccccc1)CC3`: the inhibition is -2.4% (inactive).

As to `N/C(=N\OC(=O)COc1ccccc1)c1ccncc1`, the inhibition is -1.4% (inactive).

On to `CCN(CC)C(=O)c1ccc(-c2nnc(Nc3ccc(C(=O)NC)cc3)c3ccccc23)cc1`, for which the inhibition is 5% (inactive).

Take `COc1ccc(C)cc1Nc1n[n+](-c2ccccc2)c(-c2ccc(SC)cc2)s1`: the inhibition was 20.4% (inactive).

For `COc1ccc(-c2nnc(-c3ccc(OCC(C)C)cc3)o2)cc1`, the inhibition is 4.6% (inactive).

For `Cc1ccc2[nH]cc(/C=C/c3cc[n+](C)cc3)c2c1`, the inhibition was 29.2% (inactive).

Consider `O=C(NC(c1ccccc1)c1ccccc1)c1ccc(CO)cc1`, for which the inhibition is 7% (inactive).

Regarding `Cc1ccc(S(=O)(=O)N[C@@H](Cc2ccccc2)C(=O)N2CCC(C(=O)N[C@@H](CC(C)C)C(=O)O)CC2)cc1`, the inhibition was 1% (inactive).

`O=C(CCS(=O)(=O)c1ccc(Br)cc1)NCCc1ccccc1`: the inhibition is -8.4% (inactive).

As to `O=C(COc1ccc(S(=O)(=O)N2CCCC2)cc1Cl)N1CCN(c2ccccc2)CC1`, the inhibition was -0.4% (inactive).

`O=C(CCN1C(=O)/C(=C/c2ccc3c(c2)OCO3)SC1=S)Nc1cccc(C(=O)O)c1`: the inhibition was -7.5% (inactive).

Turning to `Cn1cc(/C=C/c2cc[n+](C)cc2)c2cc(F)ccc21`, the inhibition was 29.2% (inactive).

As to `NNC(=O)c1oc2nc(-c3ccco3)cc(-c3ccco3)c2c1N`, the inhibition is 92.5% (active).

With `CCN(CC)S(=O)(=O)c1ccc(Cl)c(NC(=O)c2cc(Cl)ccc2Cl)c1`, the inhibition was 7.1% (inactive).

As to `COc1cc(/C=N/N=C(N)N)ccc1OCc1ccccc1Cl`, the inhibition was -8.2% (inactive).

On to `CN1C(=S)N(c2cccnc2)C(=O)/C1=C\c1ccc(N(C)C)cc1`, for which the inhibition was 15.6% (inactive).

Regarding `COc1ccc(C2=NOC(C(=O)Nc3cccc(O)c3)C2)cc1` (stereo not given), the inhibition is -13.8% (inactive).

For `COc1ccc(C2SCCN2C(=S)Nc2ccc(F)cc2)cc1` (stereo not given), the inhibition is -0.3% (inactive).

As to `Cc1ccccc1Nc1nnc(SCC(=O)NCc2cccs2)s1`, the inhibition was 0% (inactive).

As for `COc1ccc(OC)c2[nH]c(C(=O)N3CCC(C(=O)O)CC3)cc12`, the inhibition was -3.2% (inactive).

In the case of `CC(=O)N(c1ccccc1)C1CCCC1`, the inhibition is -22.8% (inactive).

In the case of `COc1ccc2c(c1)NC(c1ccc(N(C)C)cc1)c1cccn1-2` (stereo not given), the inhibition was 83.6% (active).

Take `Cc1ccc(-c2nc3ncccc3n2O)cc1`: the inhibition was 2.4% (inactive).

For `COc1ccccc1/C=C/C(=C1/C(=O)N(c2ccccc2)N=C1C)c1ccc(C)cc1`, the inhibition was -2% (inactive).

With `CCCCOC(=O)c1ccc(NC(=O)c2cc(Cl)c(Cl)cc2C(=O)O)cc1`, the inhibition was -5.9% (inactive).

Regarding `CN1C2C=C3C(C#N)=C(N)C(C#N)(C#N)[C@@H](c4ccsc4)[C@@H]3C1CC2` (stereo not given in full), the inhibition is -6.4% (inactive).

On to `CC(C)c1ccc(C2C3CSCC=C3C(C#N)=C(N)C2(C#N)C#N)cc1` (stereo not given), for which the inhibition was -18.5% (inactive).

Take `CC1CCCC(C)N1C(=O)c1cc2ncc(CCCl)cn2n1` (stereo not given): the inhibition was -11.5% (inactive).

In the case of `CCC(C)[C@H](NC(=O)N1CCn2c1nc1ccccc12)C(=O)NCC1CCCO1` (stereo not given in full), the inhibition is -10.9% (inactive).

Take `COc1ccc(Cc2nnc(SCC(=O)NC3CCCCC3)n2C)cc1`: the inhibition is 9.8% (inactive).

As for `O=C(Nc1ccc(C2=NCCN2)cc1)c1ccc(C(=O)Nc2ccc(C3=NCCN3)cc2)c([N+](=O)[O-])c1`, the inhibition is -3.6% (inactive).

As to `CC(=O)c1cc2c(cc1N/C(=N/S(=O)(=O)c1ccccc1)c1ccc(Cl)cc1)OCO2`, the inhibition was 13.2% (inactive).

Take `CC(C)N1CC=C2C(C#N)=C(N)C(C#N)(C#N)C(c3ccccc3)C2C1` (stereo not given): the inhibition is 69% (active).

`CSc1nc2ccccc2cc1/C=C(\C#N)c1cccc(Cl)c1`: the inhibition was 3.7% (inactive).

`O=C(NCC1CCCO1)c1cc2cc(Cl)ccc2[nH]1` (stereo not given): the inhibition was 2.4% (inactive).

For `CCCN1C=CC(=C/C=C(\C#N)C(=O)OCC)C=C1`, the inhibition was 7.2% (inactive).

In the case of `O=C(/C=C/c1ccccc1)NC(NC(=S)Nc1ccc(Cl)cc1)C(Cl)(Cl)Cl` (stereo not given), the inhibition was -0.3% (inactive).

Regarding `CCc1ccc2[nH]c(=O)c(CN(CCN3CCOCC3)C(=O)Nc3ccccc3F)cc2c1`, the inhibition is 8.5% (inactive).

As for `CCOC(=O)C1=C(O)c2ccccc2C(=O)/C1=C\c1ccc(CC)cc1`, the inhibition was 31.1% (inactive).

`C=CCn1c(SCC(=O)N(C)C2CCS(=O)(=O)C2)nnc1-c1ccncc1` (stereo not given): the inhibition was 11.4% (inactive).

For the compound `CCN1C(=O)/C(=C/C=C2\N(CC)c3cc(S(=O)(=O)N(C)C)ccc3N2c2ccccc2)SC1=S`, the inhibition is 62% (active).

Turning to `Cc1cc(C)c(NC(=O)NC2CCCCC2)c(C)c1`, the inhibition was -0.9% (inactive).

In the case of `CC1=C(C(=O)Nc2ccc(Cl)cc2C(=O)N2CCC(C(N)=O)CC2)SCCO1`, the inhibition is 16.5% (inactive).

On to `CCc1cccc2c(C(=O)C(F)(F)F)cn(CC(=O)N3CCOCC3)c12`, for which the inhibition is 7.2% (inactive).

Consider `Cc1ccc(C(=O)N(CC(=O)NC2CCCC2)c2ccccc2C)s1`, for which the inhibition is 4.4% (inactive).

As for `Cc1[nH]c2ccccc2c1/C=C/c1cc[n+](C)cc1`, the inhibition was 71.2% (active).

For `O=C(NCCN1CCN(c2ccccc2)CC1)C1CCN(S(=O)(=O)N2CCOCC2)CC1`, the inhibition was 17.1% (inactive).

`CCc1ccc(/C=C2/SC(=S)N(CCC(=O)Nc3cccc(C(=O)O)c3)C2=O)cc1`: the inhibition is -9.9% (inactive).

Turning to `CCCS(=O)(=O)c1c(S(=O)(=O)CCC)c2c3ccccc3ccn2c1C(N)=O`, the inhibition is -10.5% (inactive).

As for `CCOc1cc(N(CC)CC)ccc1/C=C(/C#N)c1nc2ccccc2[nH]1`, the inhibition is 99.9% (active).

In the case of `Cc1ccc(C(=O)O)cc1NC(=O)C1=CSCCO1`, the inhibition was -0.5% (inactive).

Regarding `CN1CCc2nc(NC(=O)c3cccc(OC(F)F)c3)sc2C1`, the inhibition was 4.4% (inactive).

As to `O=C(O)c1ccc(-c2sc(Nc3ccccc3)n[n+]2-c2ccc(F)cc2)cc1`, the inhibition is 0.5% (inactive).

With `N#C/C(=C/c1ccc(N2CCCCCC2)o1)c1cccc(F)c1`, the inhibition was 104% (active).

On to `O=[N+]([O-])c1c(Nc2cccc(O)c2)cc(Cl)c2nonc12`, for which the inhibition is 35% (inactive).

In the case of `CN1CCc2c(sc3nc(NN)n(Cc4ccccc4)c(=O)c23)C1`, the inhibition was 12.8% (inactive).

For `COc1cc(/C=C2\C(=N)N3N=C(S(C)(=O)=O)SC3=NC2=O)cc(OC)c1OCCOc1ccccc1C`, the inhibition is 3.6% (inactive).

Consider `CCOC(=O)CC1C(=O)NCCN1c1nc2c(C)cccn2c(=O)c1/C=C1\SC(=S)N(CC(C)C)C1=O` (stereo not given), for which the inhibition is 58.9% (active).

In the case of `COc1ccccc1NC(=O)N1CCN(Cc2ccc3c(c2)OCO3)CC1`, the inhibition was -7.3% (inactive).

On to `COc1ccccc1NC(=O)Cn1c(=O)n(C)c(=O)c2sc3c(c21)COC(C)(C)C3`, for which the inhibition was 5.9% (inactive).

With `O=C(CCN1C(=O)/C(=C/c2ccc(Cl)cc2)SC1=S)Nc1ccc(C(=O)O)cc1`, the inhibition is 6.4% (inactive).

In the case of `Cc1ccc(/C=C2/SC(=S)N(CCCC(=O)Nc3ccc(O)cc3)C2=O)cc1`, the inhibition was 36.2% (inactive).

With `O=[N+]([O-])c1c(-c2cn[nH]c2)n[nH]c1-c1cn[nH]c1`, the inhibition was -2% (inactive).
